TMEM16A act: mouse TMEM16A channel activation, primary screen. Q8BHY3. HEK293 TMEM16A/YFP-H148Q/I152L, iodide quench fluorescence; hits give low values. B-score at 10 µM. hit rate 0.3% among 340,000;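 active = fluorescence-ratio B-score plate-corrected deviation score at least 3 library SD below zero, with starting fluorescence score within 5 deviations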;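 note: channel opened by trigger with iodide after compound preincubation; score built on the fluorescence ratio of max minus min over baseline; more negative score means more quench and so TMEM16A activation or potentiation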
TLR9-MyD88 inh: blocks human TLR9 binding to MyD88; CHO BLA complementation TLR9-MyD88, CCF4 FRET ratio; inhibition, % at 4.98 µM; hit rate 0.21% among 340,000;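 active = inhibition above the mean over all tested compounds plus 3 SD, cut at about 21% in these data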
Target sequence (Q99836 whole entry, looked up): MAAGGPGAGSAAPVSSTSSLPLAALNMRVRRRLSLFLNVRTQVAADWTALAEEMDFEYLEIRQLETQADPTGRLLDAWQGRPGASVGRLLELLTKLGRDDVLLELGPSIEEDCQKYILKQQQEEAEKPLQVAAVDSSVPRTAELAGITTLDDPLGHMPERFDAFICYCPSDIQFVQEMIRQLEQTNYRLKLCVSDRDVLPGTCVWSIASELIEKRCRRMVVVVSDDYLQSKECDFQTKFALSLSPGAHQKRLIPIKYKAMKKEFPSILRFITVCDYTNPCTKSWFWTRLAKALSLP
Target sequence (Q9NR96 whole entry, looked up): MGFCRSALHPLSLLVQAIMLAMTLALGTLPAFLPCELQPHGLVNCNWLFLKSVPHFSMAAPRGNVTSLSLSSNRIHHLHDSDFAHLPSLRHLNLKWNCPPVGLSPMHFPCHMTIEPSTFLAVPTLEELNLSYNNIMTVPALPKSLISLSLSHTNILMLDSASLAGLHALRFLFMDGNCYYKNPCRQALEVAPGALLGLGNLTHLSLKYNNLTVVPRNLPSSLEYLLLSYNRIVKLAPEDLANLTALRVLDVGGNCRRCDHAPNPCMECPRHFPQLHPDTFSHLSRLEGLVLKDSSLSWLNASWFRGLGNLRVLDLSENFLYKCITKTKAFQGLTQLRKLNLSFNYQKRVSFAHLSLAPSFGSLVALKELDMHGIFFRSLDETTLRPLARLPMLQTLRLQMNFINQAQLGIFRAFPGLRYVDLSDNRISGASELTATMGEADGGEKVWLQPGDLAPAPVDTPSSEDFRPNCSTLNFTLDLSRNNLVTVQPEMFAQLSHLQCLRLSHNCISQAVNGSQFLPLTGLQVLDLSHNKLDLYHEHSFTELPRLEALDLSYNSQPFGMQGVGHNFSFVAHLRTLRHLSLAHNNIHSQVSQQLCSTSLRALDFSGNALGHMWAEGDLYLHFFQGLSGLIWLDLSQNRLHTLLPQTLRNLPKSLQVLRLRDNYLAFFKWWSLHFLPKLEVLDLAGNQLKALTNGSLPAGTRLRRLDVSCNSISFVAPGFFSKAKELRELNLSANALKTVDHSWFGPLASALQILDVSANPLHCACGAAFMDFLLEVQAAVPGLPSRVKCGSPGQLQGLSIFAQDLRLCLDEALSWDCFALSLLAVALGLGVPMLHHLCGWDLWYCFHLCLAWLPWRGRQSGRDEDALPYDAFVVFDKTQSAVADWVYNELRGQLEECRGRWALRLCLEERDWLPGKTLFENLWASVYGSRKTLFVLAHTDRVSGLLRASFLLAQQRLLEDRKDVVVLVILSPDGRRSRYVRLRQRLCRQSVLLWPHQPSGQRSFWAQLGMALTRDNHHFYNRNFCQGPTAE
NOD2 RIPK2 PPI: NOD2-RIPK2 protein interaction inhibition | CHO BLA complementation NOD2-RIPK2, CCF4 ratio | hit rate 0.38% among 360,000 | inhibition, % at 4.98 µM | O43353 | AID 624267; in the data active = inhibition above about 21%
TLR4 MyD88 comp: inhibitors of human TLR4-MyD88 binding; hit rate 0.18% among 200,000; inhibition, % at 8.4 µM; HeLa CL3-4 TLR4/MyD88 BLA complementation, FRET ratio; in the data active = inhibition above about 25%
TMEM16A inh: mouse TMEM16A channel inhibition, primary screen; normalized B-score (activity score, 25-100; higher = stronger inhibition) at 10 µM; HEK293 TMEM16A/YFP iodide influx fluorescence, ionomycin; hit rate 1.2% among 310,000; Q8BHY3;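 active = ratio plate-corrected score three or more library SD toward inhibition, starting fluorescence score within five deviations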;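 note: score derived from kinetic fluorescence span divided by baseline fluorescence per well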
m5-HT2A agonist: mouse HTR2A agonism via beta-arrestin recruitment; P35363; CHO-K1 mHTR2A beta-arrestin complementation, luminescence; percent of 30 µM serotonin response; activation, % at 7.6 µM; hit rate 0.66% among 360,000;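 active = activation above a run cutoff, the mean activation of all tested compounds plus 3 SD, cut at about 14% in these data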
OPRM1 ag: counter-screen for mouse HTR2A agonists: human mu opioid receptor agonists; shares compounds with m5-HT2A agonist; U2OS OPRM1 beta-arrestin PathHunter, luminescence; DMSO 0%, DAMGO 9.3 µM 100%; activation, % at 9.3 µM; hit rate 5.3% among 2,300;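 active = mean activation above the mean of DMSO-only wells plus 3 SD, cut at about 0.5% in these data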
HTR2A ag conf: confirmation of mouse HTR2A serotonin receptor agonists. shares compounds with m5-HT2A agonist. CHO-K1 PathHunter beta-arrestin recruitment, luminescence; DMSO 0%, 30 µM serotonin 100%. activation, % at 7.6 µM. hit rate 19% among 2,300;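 active = mean activation across triplicates above the hit threshold derived in the original primary screen, cut at about 15% in these data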
Of the large screens only hits and unclear results are named; the others gave an inactive call (follow-up assays come after a bar, where shown). Rows were chosen to be rich in hits. Some 2.4% of all compounds tested hit in one or more screens of this group.

O=C1CCC[C@@H]2Cc3nc4cc5c(cc4cc3[C@@H]3CCN1[C@H]23)OCO5	none (no result: TLR4 MyD88 comp, TMEM16A inh)
COc1ccc(NC(=O)C2CCCN2S(=O)(=O)c2ccc3c(c2)C(C)(C)C(=O)N3C)cc1 (configuration not stated)	m5-HT2A agonist 34.1 (no result: TMEM16A act, TLR9-MyD88 inh, TLR4 MyD88 comp, TMEM16A inh) | OPRM1 ag inactive | HTR2A ag conf inactive
CSc1nnc(-c2cccc(NC(=S)NN)c2)o1	m5-HT2A agonist 27 | OPRM1 ag inactive | HTR2A ag conf inactive
CCS(=O)(=O)C1=NN2C(=N)/C(=C\c3ccc(SCc4ccco4)o3)C(=O)N=C2S1	m5-HT2A agonist 17.6 (no result: TMEM16A inh) | OPRM1 ag 2.2 | HTR2A ag conf inactive
Cc1cc(=O)[nH]c(SCC(=O)Nc2ccc(F)c([N+](=O)[O-])c2)n1	m5-HT2A agonist 28 | OPRM1 ag inactive | HTR2A ag conf inactive
CCOC(=O)c1cc2c(C)n(-c3ccc(OCC)cc3)c(C)c2ccc1=O	none
CN1CCc2c(sc(/N=C/c3cc(Cl)ccc3O)c2C#N)C1	m5-HT2A agonist 19 (no result: TLR4 MyD88 comp) | OPRM1 ag inactive | HTR2A ag conf 65
Cc1ccc(CNC(=O)c2ccc(N3CCC4(CC3)CC(c3cccc(Br)c3)=NO4)c([N+](=O)[O-])c2)cc1	m5-HT2A agonist 14 (no result: TLR4 MyD88 comp) | OPRM1 ag inactive | HTR2A ag conf inactive
O=[N+]([O-])c1ccc(NN=Cc2ccc(O)cc2)nc1	none (no result: TLR4 MyD88 comp, TMEM16A inh)
CCS(=O)(=O)Nc1ccc(-c2cc(-c3ccccc3)c3cc(C)ccc3n2)cc1	m5-HT2A agonist 15 | OPRM1 ag inactive | HTR2A ag conf inactive
c1ccc(Cc2nnc(Sc3ccccc3)c3ccccc23)cc1	m5-HT2A agonist 26 | OPRM1 ag inactive | HTR2A ag conf inactive
COc1ccc(-c2cnc3c(NC=O)cc(-c4ccc(S(C)(=O)=O)cc4)cn23)cc1OC	m5-HT2A agonist 15.0 (no result: TMEM16A act, TLR9-MyD88 inh, TLR4 MyD88 comp, TMEM16A inh) | OPRM1 ag inactive | HTR2A ag conf inactive
COc1ccc(CN2CCN(c3ccccn3)CC2)c(OC)c1	m5-HT2A agonist 40 | OPRM1 ag inactive | HTR2A ag conf 82
NC(=O)c1c(NC(=O)c2ccc([N+](=O)[O-])o2)sc2c1CCCC2	none (no result: TLR4 MyD88 comp)
Cc1cc(Cl)ccc1C(=O)C1CCCN(C(=O)c2cc(C(C)C)no2)C1 (configuration not stated)	m5-HT2A agonist 46 | OPRM1 ag inactive | HTR2A ag conf inactive
Cc1nnc(SCC(=O)Nc2cc(Cl)ccc2Cl)n1CC1CCCO1 (configuration not stated)	m5-HT2A agonist 17 (no result: TLR4 MyD88 comp) | OPRM1 ag inactive | HTR2A ag conf inactive
CCOC(=O)c1ccccc1NC(=O)c1c(F)c(F)c(F)c(F)c1F	none
CN(CC(=O)O/N=C(\N)c1ccc([N+](=O)[O-])cc1)S(=O)(=O)c1ccc2ccccc2c1	none
COc1ccc(NC(=O)CN(C)C(=O)c2oc3c(ccc4ccccc43)c2C)cc1	none (no result: TLR4 MyD88 comp, TMEM16A inh)
COc1ccccc1CNS(=O)(=O)c1ccc2c(c1)NC(=O)CO2	m5-HT2A agonist 16.3 (no result: TLR4 MyD88 comp) | OPRM1 ag inactive | HTR2A ag conf inactive
Nc1nc2c(nc(Br)n2[C@@H]2O[C@@H]3COP(=O)(O)O[C@H]3[C@H]2O)c(=O)[nH]1	none (no result: TLR4 MyD88 comp)
CCN(C(=O)CSc1nnc(-c2ccccc2C)n1C)c1c(N)n(Cc2ccccc2)c(=O)[nH]c1=O	m5-HT2A agonist 14 (no result: TLR4 MyD88 comp, TMEM16A inh) | OPRM1 ag inactive | HTR2A ag conf inactive
COCCCNC(=O)c1c(-c2ccccc2)noc1C	none (no result: TMEM16A act)
O=C1C2C(c3cccc(/C=C/c4ccccc4)c3)CC=CC2C(c2ccc(C(F)(F)F)cc2)N1Cc1ccccc1 (configuration not stated)	m5-HT2A agonist 17.3 (no result: TLR4 MyD88 comp) | OPRM1 ag inactive | HTR2A ag conf inactive
COc1ccc(S(=O)(=O)N2CCC(C(=O)NC3CC3)CC2)cc1	none (no result: TLR4 MyD88 comp)
COC(=O)c1ccc(NC(=O)Nc2ccc(OC)c(OC)c2)cc1	none
CCOC(=O)C(C)Sc1nc(=O)n2ccccc2n1 (configuration not stated)	none
Cc1ncoc1C(=O)N1CCCC(N2CCN(c3ccccc3F)CC2)C1 (configuration not stated)	none (no result: TLR4 MyD88 comp)
O=C(c1ccco1)N1CCN(CC2CC3C=CC2C3)CC1 (configuration not stated)	m5-HT2A agonist 21 | OPRM1 ag inactive | HTR2A ag conf 76
O=C1CC2CS(=O)(=O)CC2N1C1CCCCC1 (configuration not stated)	none
CC12CCC(C(=O)N(CCCCN3CCN(c4ccccn4)CC3)C1=O)C2(C)C (configuration not stated)	m5-HT2A agonist 28 (no result: TLR4 MyD88 comp) | OPRM1 ag inactive | HTR2A ag conf 90
CCc1nc2c(OCC(=O)C(C)(C)C)cccn2c1N(C)C(=O)CC(C)C	m5-HT2A agonist 16.2 (no result: TMEM16A act, TLR9-MyD88 inh, TLR4 MyD88 comp, TMEM16A inh) | OPRM1 ag inactive | HTR2A ag conf inactive
O=C(O)C1CCCCC1C(=O)NCCc1cccc(Cl)c1 (configuration not stated)	m5-HT2A agonist 34.6 | OPRM1 ag inactive | HTR2A ag conf inactive
CCOc1ccc(CCNC(=O)/C=C/c2ccco2)cc1OCC	m5-HT2A agonist 19 (no result: TLR4 MyD88 comp) | OPRM1 ag inactive | HTR2A ag conf inactive
Cc1ccc(SCC(=O)NC(=O)NCCC(C)C)c(C)c1	none
COc1ccc(S(=O)(=O)N2CCCCCC2)cc1C(=O)OCC(=O)NC(N)=O	none
CC/C(=N\NC(=O)C1CCCC1)c1ccc(Br)cc1	m5-HT2A agonist 18 (no result: TLR4 MyD88 comp) | OPRM1 ag inactive | HTR2A ag conf inactive
Cc1ccc(C(=O)NCC(=O)N(C)Cc2cccc(F)c2)s1	none (no result: TLR4 MyD88 comp, TMEM16A inh)
O=c1cc2ncc(-c3[nH]ncc3[N+](=O)[O-])cn2[nH]1	none (no result: TLR4 MyD88 comp)
O=C(CSc1nnc(-c2ccncc2)n1Cc1ccco1)Nc1ccccc1F	none (no result: TLR4 MyD88 comp)
CN1CCc2c(sc(/N=C/c3c[nH]c4ccccc34)c2C#N)C1	none (no result: TLR9-MyD88 inh, TLR4 MyD88 comp)
COc1cccc(N2CCN(S(=O)(=O)c3ccc4nc(-c5ccccc5)[nH]c4c3)CC2)c1	m5-HT2A agonist 16 | OPRM1 ag inactive | HTR2A ag conf inactive
Cc1ccc(-n2c(C)nnc2SCC(=O)N(C)c2c(N)n(Cc3ccccc3)c(=O)[nH]c2=O)cc1	m5-HT2A agonist 17 (no result: TLR4 MyD88 comp, TMEM16A inh) | OPRM1 ag inactive | HTR2A ag conf inactive
CC1CN(S(=O)(=O)c2ccc(C(=O)Nc3nnc(-c4ccccn4)o3)cc2)CC(C)O1 (configuration not stated)	none
O=C(Nc1ccccc1)C1=C[C@@H](c2ccccc2)C[C@@H](OCc2ccc(CO)cc2)O1	none
CC(=O)N1N=C(c2c(-c3ccccc3)c3cc(Br)ccc3[nH]c2=O)CC1c1ccco1 (configuration not stated)	m5-HT2A agonist 24.5 (no result: TLR4 MyD88 comp) | OPRM1 ag inactive | HTR2A ag conf 29.5
COc1cc(CN2CCN(c3ncccn3)CC2)cc(OC)c1	m5-HT2A agonist 21 (no result: TLR4 MyD88 comp) | OPRM1 ag inactive | HTR2A ag conf 121
O=C(CN1CCN(c2cccc(Cl)n2)CC1)N1CC(O)CO1 (configuration not stated)	m5-HT2A agonist 27 | OPRM1 ag inactive | HTR2A ag conf inactive
CN1C2CCC1/C(=C\c1ccccc1F)C(=O)/C2=C/c1ccccc1F	none
O=C(NC1CCCC1)c1cccc(S(=O)(=O)N2CCCCC2)c1	m5-HT2A agonist 16 | OPRM1 ag inactive | HTR2A ag conf inactive
Cc1ccc(S(=O)(=O)n2nc(OC(=O)c3c(-c4ccccc4Cl)noc3C)cc2N)cc1	none

Assay outcomes as filed in PubChem BioAssay.
